The chains are these.
T1: RBFOX1 RRM (Homo sapiens, UniProt Q9NWB1 109-208)
T1 sequence: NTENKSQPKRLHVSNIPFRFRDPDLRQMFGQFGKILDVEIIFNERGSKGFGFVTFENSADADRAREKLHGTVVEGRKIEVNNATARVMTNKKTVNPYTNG

B1: UUCGUAA (DNA:RNA)
RNA: GGGAGACCGGAAUUCAGAUUGUCCUUCGUAAUUAAAUCCCGUCGUAGCCACCA
DNA 1: CAATCTGAATTCCGGTCTCCC
DNA 2: TGGTGGCTACGACGGGATT
B2: GCGAAUA (DNA:RNA)
RNA: B1 RNA with U25G, U26C, C27G, G28A, U29A, A30U
DNA 1: CAATCTGAATTCCGGTCTCCC
DNA 2: TGGTGGCTACGACGGGATT
B3: AGCUUAC (DNA:RNA)
RNA: B1 RNA with U25A, U26G, G28U, A31C
DNA 1: CAATCTGAATTCCGGTCTCCC
DNA 2: TGGTGGCTACGACGGGATT
B4: UGACUUU (DNA:RNA)
RNA: B1 RNA with U26G, C27A, G28C, A30U, A31U
DNA 1: CAATCTGAATTCCGGTCTCCC
DNA 2: TGGTGGCTACGACGGGATT
B5: CAUGUCC (DNA:RNA)
RNA: B1 RNA with U25C, U26A, C27U, A30C, A31C
DNA 1: CAATCTGAATTCCGGTCTCCC
DNA 2: TGGTGGCTACGACGGGATT
B6: CUAGAAU (DNA:RNA)
RNA: B1 RNA with U25C, C27A, U29A, A31U
DNA 1: CAATCTGAATTCCGGTCTCCC
DNA 2: TGGTGGCTACGACGGGATT
B7: UAGCUCG (DNA:RNA)
RNA: B1 RNA with U26A, C27G, G28C, A30C, A31G
DNA 1: CAATCTGAATTCCGGTCTCCC
DNA 2: TGGTGGCTACGACGGGATT
B8: UAGUAGC (DNA:RNA)
RNA: B1 RNA with U26A, C27G, G28U, U29A, A30G, A31C
DNA 1: CAATCTGAATTCCGGTCTCCC
DNA 2: TGGTGGCTACGACGGGATT
B9: UCCUAGC (DNA:RNA)
RNA: B1 RNA with U26C, G28U, U29A, A30G, A31C
DNA 1: CAATCTGAATTCCGGTCTCCC
DNA 2: TGGTGGCTACGACGGGATT
B10: UAGCUCC (DNA:RNA)
RNA: B1 RNA with U26A, C27G, G28C, A30C, A31C
DNA 1: CAATCTGAATTCCGGTCTCCC
DNA 2: TGGTGGCTACGACGGGATT
B11: UAGCUUG (DNA:RNA)
RNA: B1 RNA with U26A, C27G, G28C, A30U, A31G
DNA 1: CAATCTGAATTCCGGTCTCCC
DNA 2: TGGTGGCTACGACGGGATT
B12: UAGCCCG (DNA:RNA)
RNA: B1 RNA with U26A, C27G, G28C, U29C, A30C, A31G
DNA 1: CAATCTGAATTCCGGTCTCCC
DNA 2: TGGTGGCTACGACGGGATT
B13: AGAAAUU (DNA:RNA)
RNA: GGGAGACCGGAAUUCAGAUUGUCCAGAAAUUUUAAAUCCCGUCGUAGCCACCA
DNA 1: CAATCTGAATTCCGGTCTCCC
DNA 2: TGGTGGCTACGACGGGATT
B14: UCAAUAA (DNA:RNA)
RNA: B1 RNA with U26C, C27A, G28A
DNA 1: CAATCTGAATTCCGGTCTCCC
DNA 2: TGGTGGCTACGACGGGATT
B15: ACAGCAG (DNA:RNA)
RNA: B13 RNA with G26C, A28G, A29C, U30A, U31G
DNA 1: CAATCTGAATTCCGGTCTCCC
DNA 2: TGGTGGCTACGACGGGATT
B16: CUCGUGG (DNA:RNA)
RNA: B1 RNA with U25C, A30G, A31G
DNA 1: CAATCTGAATTCCGGTCTCCC
DNA 2: TGGTGGCTACGACGGGATT
B17: CGGGCGC (DNA:RNA)
RNA: B13 RNA with A25C, A27G, A28G, A29C, U30G, U31C
DNA 1: CAATCTGAATTCCGGTCTCCC
DNA 2: TGGTGGCTACGACGGGATT
B18: GGGCGCU (DNA:RNA)
RNA: B13 RNA with A25G, A27G, A28C, A29G, U30C
DNA 1: CAATCTGAATTCCGGTCTCCC
DNA 2: TGGTGGCTACGACGGGATT
B19: UGGGCUU (DNA:RNA)
RNA: B13 RNA with A25U, A27G, A28G, A29C
DNA 1: CAATCTGAATTCCGGTCTCCC
DNA 2: TGGTGGCTACGACGGGATT
B20: CGGCUAG (DNA:RNA)
RNA: B1 RNA with U25C, U26G, C27G, G28C, A31G
DNA 1: CAATCTGAATTCCGGTCTCCC
DNA 2: TGGTGGCTACGACGGGATT
B21: CUGGGCU (DNA:RNA)
RNA: B1 RNA with U25C, C27G, U29G, A30C, A31U
DNA 1: CAATCTGAATTCCGGTCTCCC
DNA 2: TGGTGGCTACGACGGGATT
B22: UGGGGCU (DNA:RNA)
RNA: B13 RNA with A25U, A27G, A28G, A29G, U30C
DNA 1: CAATCTGAATTCCGGTCTCCC
DNA 2: TGGTGGCTACGACGGGATT
B23: GUCGGGC (DNA:RNA)
RNA: B1 RNA with U25G, U29G, A30G, A31C
DNA 1: CAATCTGAATTCCGGTCTCCC
DNA 2: TGGTGGCTACGACGGGATT
B24: GGGCUUG (DNA:RNA)
RNA: B13 RNA with A25G, A27G, A28C, A29U, U31G
DNA 1: CAATCTGAATTCCGGTCTCCC
DNA 2: TGGTGGCTACGACGGGATT
B25: GGCUAGU (DNA:RNA)
RNA: B13 RNA with A25G, A27C, A28U, U30G
DNA 1: CAATCTGAATTCCGGTCTCCC
DNA 2: TGGTGGCTACGACGGGATT
B26: GGGCUAG (DNA:RNA)
RNA: B1 RNA with U25G, U26G, C27G, G28C, A31G
DNA 1: CAATCTGAATTCCGGTCTCCC
DNA 2: TGGTGGCTACGACGGGATT
B27: GGGGCGC (DNA:RNA)
RNA: B13 RNA with A25G, A27G, A28G, A29C, U30G, U31C
DNA 1: CAATCTGAATTCCGGTCTCCC
DNA 2: TGGTGGCTACGACGGGATT
B28: GGGGGGC (DNA:RNA)
RNA: B13 RNA with A25G, A27G, A28G, A29G, U30G, U31C
DNA 1: CAATCTGAATTCCGGTCTCCC
DNA 2: TGGTGGCTACGACGGGATT
B29: UAGUGAU (DNA:RNA)
RNA: B1 RNA with U26A, C27G, G28U, U29G, A31U
DNA 1: CAATCTGAATTCCGGTCTCCC
DNA 2: TGGTGGCTACGACGGGATT
B30: CACUUCG (DNA:RNA)
RNA: B1 RNA with U25C, U26A, G28U, A30C, A31G
DNA 1: CAATCTGAATTCCGGTCTCCC
DNA 2: TGGTGGCTACGACGGGATT
B31: GUCUGUU (DNA:RNA)
RNA: B13 RNA with A25G, G26U, A27C, A28U, A29G
DNA 1: CAATCTGAATTCCGGTCTCCC
DNA 2: TGGTGGCTACGACGGGATT

The values below come from paper PMC9911399, “Two distinct binding modes provide the RNA-binding protein RbFox with extraordinary sequence specificity”.

Numbering of substitutions follows the chain as printed; changes in the protein carry UniProt numbers. In all, about 16,000 sequences were measured (“ka relative to ugcaugu”: median about 0.0091, highest 2% from about 0.032 on). The entries come from a sample that favours the highest values as a whole.

In the assay the target is T1, RBFOX1 RRM. Kind of assay: EMSA; HiTS-Eq, 1 nM pool, 10 min; buffer printed only for the single-RNA assays: 10 mM Tris pH 7.5, 150 mM NaCl, 3.4 mM EDTA, 0.001% NP-40, 30 C. To be noted: tags: His6 N-terminal (pET28a); label: 5' 32P. A digest of the protocol:
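A pool of RNA with 7 randomized nucleotides, 5′-radiolabelled and with DNA-annealed flanks, was equilibrated at 1 nM for 10 min in 50 µL with purified RbFox RRM, wild type or mutant, across increasing protein concentrations. Free RNA was separated by 8% native PAGE, excised, reverse-transcribed, barcoded by PCR and sequenced. Relative association constants were obtained from read-count changes of each RNA species versus the control reaction and normalised to the cognate motif.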
(In general: Mobility shift assays separate free from complexed probe on a gel.)
Turning to B1, the binding signal was 0.00742 KA relative to UGCAUGU.

As for B2, the binding signal is 0.0051 KA relative to UGCAUGU.

For the molecule B3, the binding signal is 0.00674 KA relative to UGCAUGU.

Regarding B4, the binding signal is 0.0147 KA relative to UGCAUGU.

In the case of B5, the binding signal is 0.00562 KA relative to UGCAUGU.

For the molecule B6, the binding signal is 0.00687 KA relative to UGCAUGU.

With B7, the binding signal is 0.0341 KA relative to UGCAUGU.

Regarding B8, the binding signal is 0.0177 KA relative to UGCAUGU.

B9: the binding signal was 0.0075 KA relative to UGCAUGU.

With B10, the binding signal was 0.00512 KA relative to UGCAUGU.

Regarding B11, the binding signal was 0.0445 KA relative to UGCAUGU.

Take B12: the binding signal was 0.0123 KA relative to UGCAUGU.

For B13, the binding signal was 0.00368 KA relative to UGCAUGU.

On to B14, for which the binding signal is 0.00079 KA relative to UGCAUGU.

As to B15, the binding signal was 0.00511 KA relative to UGCAUGU.

Regarding B16, the binding signal was 0.00654 KA relative to UGCAUGU.

For B17, the binding signal was 0.0268 KA relative to UGCAUGU.

B18: the binding signal is 0.0216 KA relative to UGCAUGU.

As to B19, the binding signal was 0.0356 KA relative to UGCAUGU.

Turning to B20, the binding signal is 0.02 KA relative to UGCAUGU.

As for B21, the binding signal is 0.0227 KA relative to UGCAUGU.

Take B22: the binding signal was 0.0267 KA relative to UGCAUGU.

In the case of B23, the binding signal was 0.0126 KA relative to UGCAUGU.

For B24, the binding signal was 0.0531 KA relative to UGCAUGU.

For the molecule B25, the binding signal was 0.0239 KA relative to UGCAUGU.

Consider B26, for which the binding signal is 0.0339 KA relative to UGCAUGU.

B27: the binding signal was 0.0421 KA relative to UGCAUGU.

As to B28, the binding signal was 0.0272 KA relative to UGCAUGU.

For B29, the binding signal was 0.00564 KA relative to UGCAUGU.

For the molecule B30, the binding signal is 0.0103 KA relative to UGCAUGU.

As for B31, the binding signal was 0.0246 KA relative to UGCAUGU.
